Experimental findings from PubChem BioAssay (NCATS) are described below.

SMILES strings stand for the structures. Inconclusive results are not listed. Activity calls are given as the source filed them. The call rests on the fitted dose curve; in most records, active means well fitted curve in the direction sought with a large enough effect; inconclusive means small, poorly fitted or top-dose-only effect, or another doubt; inactive means no such curve, though single readings can be large; an effect the other way counts as inactive or inconclusive.

Test [1] is described as follows: Quantitative High-Throughput drug screen in 47 multiple myeloma cell lines against the NCATS MIPE library collection: Delta47_JCRB cell viability assay (AID 1918925; further: nearly all actives have a fitted effect of over 45% in size). The method, boiled down:
(§1)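 CellTiter-Glo luminescence (ATP) after 48 h compound exposure, 37C/5% CO2; 500 cells/well; MIPE 4.0 approved/investigational drugs pinned in; DMSO = 100%, media only = 0% viability.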

Test [2] in a line: Quantitative High-Throughput drug screen in 47 multiple myeloma cell lines against the NCATS MIPE library collection: EJM_DSMZ cell viability assay (AID 1918926; further: nearly all actives have a fitted effect of over 30% in size). The essentials: as §1
Test [3] in a line: Quantitative High-Throughput drug screen in 47 multiple myeloma cell lines against the NCATS MIPE library collection: AMO1_DSMZ cell viability assay (AID 1918927; further: nearly all actives have a fitted effect of over 30% in size). The essentials: as §1
Test [4] in a line: Quantitative High-Throughput drug screen in 47 multiple myeloma cell lines against the NCATS MIPE library collection: Karpas620_DSMZ cell viability assay (AID 1918959). Further: nearly all actives have a fitted effect of over 30% in size. The method, boiled down:
(§2)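 Viability readout: CellTiter-Glo luminescence following 5 min room-temperature incubation with reagent. Prior exposure: 48 h, 37C, humidified 5% CO2, 500 cells per well.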

The nature of test [5]: Quantitative High-Throughput drug screen in 47 multiple myeloma cell lines against the NCATS MIPE library collection: Karpas417_ECACC cell viability assay (AID 1918961). The conditions noted are these: Karpas417 myeloma viability, CellTiter-Glo ATP luminescence, 48 h; viability (% of DMSO): at 45.8 µM (top of the series). The essentials:
(§3)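 Approved and investigational drugs from MIPE 4.0 were added by pin tool to 500 cells per well. After 48 hours at 37C, ATP-based CellTiter-Glo luminescence indicated remaining viability.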

The nature of test [6]: Quantitative High-Throughput drug screen in 47 multiple myeloma cell lines against the NCATS MIPE library collection: KHM11_PLB cell viability assay (AID 1918962). Further: nearly all actives have a fitted effect of over 35% in size. The essentials:
as §2

Test [7] is described as follows: Quantitative High-Throughput drug screen in 47 multiple myeloma cell lines against the NCATS MIPE library collection: JIM3_ECACC cell viability assay (AID 1918963; further: nearly all actives have a fitted effect of over 35% in size). The essentials: as §2
Test [8] is described as follows: Quantitative High-Throughput drug screen in 47 multiple myeloma cell lines against the NCATS MIPE library collection: JIM1_ECACC cell viability assay (AID 1918964). The essentials:
as §1

Test [9] in a line: Quantitative High-Throughput drug screen in 47 multiple myeloma cell lines against the NCATS MIPE library collection: JJN3_DSMZ cell viability assay (AID 1918966; further: nearly all actives have a fitted effect of over 50% in size). The method, boiled down:
as §1

Test [10] is described as follows: Quantitative High-Throughput drug screen in 47 multiple myeloma cell lines against the NCATS MIPE library collection: Karpas25_ECACC cell viability assay (AID 1918968; further: nearly all actives have a fitted effect of over 35% in size). The essentials: as §1
Test [11] can be described thus: Quantitative High-Throughput drug screen in 47 multiple myeloma cell lines against the NCATS MIPE library collection: KMS12BM_JCRB cell viability assay (AID 1918971). Further: nearly all actives have a fitted effect of over 35% in size. The method, boiled down: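 qHTS of the MIPE 4.0 collection: 500 myeloma cells/well, 48 h drug exposure at 37C in 5% CO2, then CellTiter-Glo for 5 min at room temperature before luminescence reading.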

Test [12] in a line: Quantitative High-Throughput drug screen in 47 multiple myeloma cell lines against the NCATS MIPE library collection: KMS12PE_JCRB cell viability assay (AID 1918972). Further: nearly all actives have a fitted effect of over 30% in size. The method, boiled down: as §3
The nature of test [13]: Quantitative High-Throughput drug screen in 47 multiple myeloma cell lines against the NCATS MIPE library collection: KMM1_JCRB cell viability assay (AID 1918960). Further: nearly all actives have a fitted effect of over 30% in size. The essentials:
(§4)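 Myeloma cells at 500 per well in 1536-well format treated with MIPE 4.0 library by pin transfer for 48 h at 37C, 5% CO2. Viability from ATP luminescence (CellTiter-Glo), normalized to DMSO (100%) and media-only (0%) wells.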

The nature of test [14]: Quantitative High-Throughput drug screen in 47 multiple myeloma cell lines against the NCATS MIPE library collection: INA6_PLB cell viability assay (AID 1918965; further: nearly all actives have a fitted effect of over 55% in size). The method, boiled down: as §3
Test [15] can be described thus: Quantitative High-Throughput drug screen in 47 multiple myeloma cell lines against the NCATS MIPE library collection: H1112_PLB cell viability assay (AID 1918967; further: nearly all actives have a fitted effect of over 30% in size). The method, boiled down:
as §1

Test [16] is described as follows: Quantitative High-Throughput drug screen in 47 multiple myeloma cell lines against the NCATS MIPE library collection: KMS27_JCRB cell viability assay (AID 1918970). Further: nearly all actives have a fitted effect of over 30% in size. The method, boiled down: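 ATP-based viability (CellTiter-Glo luminescence) is measured in cells treated 48 h with approved and investigational drugs at 37 °C. Controls are DMSO-only wells for full viability and media-only wells for none.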

Test [17] in a line: Quantitative High-Throughput drug screen in 47 multiple myeloma cell lines against the NCATS MIPE library collection: KMS20_JCRB cell viability assay (AID 1918973). Further: nearly all actives have a fitted effect of over 45% in size. The method, boiled down:
as §1

Test [18] in a line: Quantitative High-Throughput drug screen in 47 multiple myeloma cell lines against the NCATS MIPE library collection: ARP1_JJKsccF8 cell viability assay (AID 1918928; further: nearly all actives have a fitted effect of over 40% in size). The method, boiled down: as §4
Test [19] can be described thus: Quantitative High-Throughput drug screen in 47 multiple myeloma cell lines against the NCATS MIPE library collection: ARD_JJKsccE7 cell viability assay (AID 1918929). The method, boiled down:
as §1

Test [20] can be described thus: Quantitative High-Throughput drug screen in 47 multiple myeloma cell lines against the NCATS MIPE library collection: KMS21BM_JCRB cell viability assay (AID 1918974). Conditions: ATP luminescence, 48 h; viability: at 45.8 µM (top of the series) unless noted. The essentials: as §1
Potency means the concentration at half of the fitted maximal effect.

With `C[C@H]1C[C@@H]2[C@@H]([C@@H](O)C[C@@]3(C)[C@H]2CC[C@]3(O)C(=O)CO)[C@@]2(C)C=CC(=O)C=C12`, the Potency entry in test [1], in [2], in test [3], in test [4], in test [6] and in [7] was “inactive” throughout. Moreover, the Potency result in test [8], in test [9], in test [11] and in [12] was “inactive” each time. The Potency is 132 nM (active) in test [5] and 105 nM (active) in test [10].

`c1ccc2c(CCNc3ccc(Nc4ccncc4)cc3)c[nH]c2c1`: the Potency is 18700 nM (active) in test [1]; 14800 nM (active) in test [2]; 1480 nM (active) in test [3]; 2960 nM (active) in [13]; 16600 nM (active) in [7]; 23500 nM (active) in test [14]. Further, the Potency was 20900 nM (active) in [9]; 18700 nM (active) in test [15]; 20900 nM (active) in test [10]; 4180 nM (active) in [16]; 13200 nM (active) in [11]; 5260 nM (active) in test [12]. The Potency in [17] is 10500 nM (active).

In the case of `COc1cc2c(NC3CCN(C(C)C)CC3)nc(C3CCCCC3)nc2cc1OCCCN1CCCC1`, the Potency in test [1] is 4690 nM (active); in test [2] it was 10500 nM (active); in test [18], 7430 nM (active); in [4] it was 8330 nM (active); in test [13], 23500 nM (active); in test [6], 4690 nM (active). Also, the Potency in [8] was 23500 nM (active); in [14], 3720 nM (active); in test [9], 13200 nM (active); in [10] it was 7430 nM (active); in test [16], 7430 nM (active); in test [11] it was 7430 nM (active). Further, the Potency was 6620 nM (active) in test [12] and 2350 nM (active) in test [17].

As for `O=C(Nc1cc(C(F)(F)F)cc(C(F)(F)F)c1)c1cc(Cl)ccc1O`, the Potency in test [1] is 1870 nM (active); in test [2], 1480 nM (active); in test [18] it was 1050 nM (active); in test [19] it was 209 nM (active); in test [4], 833 nM (active); in [13], 132 nM (active). Further, the Potency is 590 nM (active) in test [5]; 1480 nM (active) in test [6]; 662 nM (active) in [7]; 1050 nM (active) in test [8]; 1660 nM (active) in test [14]; 1870 nM (active) in [9]. Also, the Potency in [15] was 1870 nM (active); in test [10], 372 nM (active); in test [16] it was 833 nM (active); in [11], 833 nM (active); in [12], 526 nM (active); in [17] it was 1320 nM (active). In test [20], the Potency is 526 nM (active).

For the compound `CC(C)c1ccc(Cn2ccc3c4c(N)nc(NC5CC5)nc4ccc32)cc1`, the Potency is 3320 nM (active) in test [1]; 14800 nM (active) in test [2]; 4180 nM (active) in [18]; 3320 nM (active) in test [19]; 1050 nM (active) in test [4]; 2350 nM (active) in test [13]. The Potency in [5] is 10500 nM (active); in [6], 14800 nM (active); in [7], 148 nM (active); in [8], 1870 nM (active); in [14], 1480 nM (active); in test [15] it was 9350 nM (active). Moreover, the Potency is 5900 nM (active) in test [10], 7430 nM (active) in test [11], 833 nM (active) in test [12] and 1320 nM (active) in test [20].

For `CC1=C(CO)C(=O)O[C@@H]([C@@H](C)[C@H]2CC[C@H]3[C@@H]4C[C@H]5O[C@]56[C@@H](O)C=CC(=O)[C@]6(C)[C@@H]4CC[C@]23C)C1`, the Potency in [1] was 148 nM (active); in [2], 235 nM (active); in test [18] it was 166 nM (active); in test [6] it was 209 nM (active); in test [7], 209 nM (active); in [14], 105 nM (active). In addition, the Potency was 662 nM (active) in test [9]; 418 nM (active) in [15]; 132 nM (active) in test [10]; 372 nM (active) in test [11]; 148 nM (active) in test [17]. The Potency result in test [19], in test [4], in test [13], in test [8] and in test [12] was “inactive” throughout.

As to `CC=C1NC(=O)[C@H]2CSSCCC=C[C@H](CC(=O)N[C@H](C(C)C)C(=O)N2)OC(=O)[C@H](C(C)C)NC1=O`, the Potency in [1] was 16.6 nM (active); in test [2], 29.6 nM (active); in test [18], 26.4 nM (active); in test [4], 26.4 nM (active); in [13] it was 7.4 nM (active); in test [6], 16.6 nM (active). Besides, the Potency in [7] is 46.9 nM (active); in test [14], 13.2 nM (active); in test [10], 14.8 nM (active); in test [11], 10.5 nM (active); in test [17], 20.9 nM (active).

With `O=C(CCCCCCC(=O)Nc1ccc([C@H]2O[C@@H](CSc3nc(-c4ccccc4)c(-c4ccccc4)o3)C[C@@H](c3ccc(CO)cc3)O2)cc1)NO`, the Potency is 11800 nM (active) in test [1]; 13200 nM (active) in [2]; 10500 nM (active) in [18]; 14800 nM (active) in [6]; 23500 nM (active) in test [7]; 5260 nM (active) in test [14]. The Potency in [9] is 13200 nM (active); in [15], 13200 nM (active); in test [10] it was 9350 nM (active); in test [11], 11800 nM (active). Moreover, the Potency entry in test [19], in [4], in [13], in [8], in [16] and in test [12] was “inactive” each time.

`CC1(O)CC(c2nc(-c3ccc4ccc(-c5ccccc5)nc4c3)c3c(N)nccn23)C1` (centres undefined): the Potency in [1] was 83.3 nM (active); in test [2], 6620 nM (active); in test [18], 5900 nM (active); in [19], 105 nM (active); in test [4], 590 nM (active); in [13], 1050 nM (active). The Potency in [6] was 4180 nM (active); in test [8] it was 10.5 nM (active); in [14], 6620 nM (active); in test [9], 6620 nM (active); in [15], 23500 nM (active); in test [10], 372 nM (active). In addition, the Potency in [16] is 2350 nM (active); in [11] it was 16600 nM (active); in [12] it was 2350 nM (active).

For the compound `C[C@@]12O[C@@H](C[C@]1(O)CO)n1c3ccccc3c3c4c(c5c6ccccc6n2c5c31)CNC4=O`, the Potency in [1] was 418 nM (active); in [2], 2960 nM (active); in [18] it was 662 nM (active); in test [13], 526 nM (active); in [6] it was 66.2 nM (active); in [7], 526 nM (active). Further, the Potency in test [14] was 74.3 nM (active); in [9] it was 418 nM (active); in [15], 1480 nM (active); in [10], 296 nM (active); in [11], 1480 nM (active); in test [17], 148 nM (active).
